Assay results: PubChem BioAssay (Tox21)
Results filed as inconclusive are left out. Active and inactive are the calls of the source. Unless noted, calls follow the shape of the dose curve; as a rule, active = well fitted curve in the direction sought with a large enough effect in the repeat runs; inconclusive = weak or mixed curves; inactive = no such curve, though single readings can be large; an effect the other way counts as inactive or inconclusive.

Columns and labels:
[1] = molecular target: Estrogen receptor beta (Homo sapiens) (UniProt Q92731); experiment: qHTS assay to identify small molecule agonists of the estrogen receptor beta (ER-beta) signaling pathway (AID 1259377; active = well fitted activation curve with a large enough effect in the signal ratio in the repeat runs, not every such curve was filed as active; the % refers to the signal ratio)
Procedure, shortened: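 Reporter cells (HEK293T, ER-beta-UAS-bla) receive compounds or DMSO after a 6 hr pre-incubation. They then incubate 16 hr at 37C/5% CO2, and fluorescence from LiveBLAzer B/G substrate is measured after 2 hours at room temperature.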

[2] = qHTS assay to identify small molecule agonists of the androgen receptor (AR) signaling pathway in the presence of an antagonist - cell viability counter screen (AID 1259379);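 also: MDA-kb2 human breast cancer cells carrying an MMTV luciferase reporter; series mostly up to about 92 µM; nearly all actives have a fitted effect of over 25% in size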
Procedure, shortened: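 MDA-kb2 viability measured by CellTiter-Fluor fluorescence in the same wells as the luciferase signal; nilutamide 3.0uM final; 15-point compound titration; 16 hr at 37C.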

[3] = qHTS assay to identify small molecule agonists of the estrogen receptor beta (ER-beta) signaling pathway - cell viability counter screen (AID 1259380); also: nearly all actives have a fitted effect of over 30% in size; also: potency is read from the fitted curve at half-maximal effect
Procedure, shortened: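 Measured: luminescence from CellTiter-Glo after 30 min at room temperature, added to wells already read for the LiveBLAzer FRET reporter (2 hr substrate); ER-beta-UAS-bla HEK293T cells had 16 hr compound treatment at 37C, 5% CO2.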

[4] = qHTS assay to identify small molecule antagonists of the estrogen receptor beta (ER-beta) signaling pathway - cell viability counter screen (AID 1259382); also: series mostly up to about 92 µM; nearly all actives have a fitted effect of over 55% in size
Procedure, shortened: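 Readout: luminescence, CellTiter-Glo, same wells as bla assay. System: ER-beta-UAS-bla GripTite HEK293T, 2% charcoal-stripped FBS. Exposure: compounds plus 1nM 17-beta-estradiol, 16 hr, 37C.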

[5] = molecular target: Thyrotropin receptor (Homo sapiens) (UniProt P16473); experiment: qHTS assay to identify small molecule antagonists of the thyroid stimulating hormone receptor (TSHR) signaling pathway (AID 1259385; calls by dose curve; also: nearly all actives have a fitted effect of over 20% in size)
Procedure, shortened: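 TSHR-HEK293 cells were plated and held 18 h at 37C/5% CO2, then given compound plus Ro20-1724 and stimulated with TSH at 1.5 ng/mL final. After 30 min at room temperature, cAMP was detected with cAMP-d2/anti-cAMP-cryptate (1 h) by fluorescence.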

[6] = molecular target: Progesterone receptor (Homo sapiens) (UniProt P06401); experiment: qHTS assay to identify small molecule agonists of the progesterone receptor (PR) signaling pathway (AID 1346784; calls by dose curve; also: nearly all actives have a fitted effect of over 30% in size)
Procedure, shortened: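 Reporter assay, GripTite PR-UAS-bla HEK 293T cells: 16 hr exposure to DMSO-dissolved compounds at 37C, 5% CO2, in steroid-depleted (2% charcoal-stripped FBS) medium; beta-lactamase measured by FRET fluorescence.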

[7] = molecular target: Progesterone receptor (Homo sapiens) (UniProt P06401); experiment: qHTS assay to identify small molecule antagonists of the progesterone receptor (PR) signaling pathway (AID 1346795; active = well fitted inhibition curve with a large enough effect in the signal ratio in the repeat runs, not every such curve was filed as active; the % refers to the signal ratio; also: potency is read from the fitted curve at half-maximal effect)
Procedure, shortened: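 Stimulus R5020 at 1 nM final; cells HEK293T PR-UAS-bla; medium with 2% charcoal-stripped FBS; compound exposure 16 hr at 37C, 5% CO2; detection by FRET beta-lactamase substrate, 2 hr, room temperature.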

[8] = qHTS assay to identify small molecule antagonists of the progesterone receptor (PR) signaling pathway - cell viability counter screen (AID 1346798); also: series mostly up to about 92 µM; nearly all actives have a fitted effect of over 50% in size
Procedure, shortened: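 In the same plates used for the beta-lactamase readout, cell viability of compound- and R5020-treated PR-UAS-bla HEK293T cells (16 hr, 37C) was assessed by CellTiter-Glo luminescence.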

[9] = qHTS assay to identify small molecule agonists of the progesterone receptor (PR) signaling pathway - cell viability counter screen (AID 1346799; calls by dose curve; also: nearly all actives have a fitted effect of over 45% in size)
Procedure, shortened: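 Multiplexed viability read: CellTiter-Glo luminescence, 30 min RT, following LiveBLAzer FRET measurement on PR-UAS-bla HEK293T cells exposed to compounds 16 hr.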

[10] = qHTS assay to identify small molecule antagonists of the TGF-beta/Smad signaling pathway - cell viability counter screen (AID 1346824); also: nearly all actives have a fitted effect of over 50% in size
Procedure, shortened: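 SBE-bla HEK 293T cells were plated overnight at 37 C, then given compounds in DMSO plus TGF-beta1 (added as 0.25 ng/mL solution) for 5 hr. After the bla read, CellTiter-Glo was added to the same wells and luminescence read after 30 min at room temperature.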

[11] = qHTS assay to identify small molecule agonists of the TGF-beta/Smad signaling pathway - cell viability counter screen (AID 1346829); also: top concentration of the series differs between compounds; nearly all actives have a fitted effect of over 45% in size
Procedure, shortened: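 Cytotoxicity counter screen: CellTiter-Glo luminescence (30 min, room temperature) measured in the SBE-bla HEK 293T reporter wells after 5 hr compound treatment at 37 C and the 2 hr substrate step.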

[12] = qHTS assay to identify small molecule agonists of the TGF-beta/Smad signaling pathway (AID 1346859; active = well fitted activation curve with a large enough effect in the signal ratio in the repeat runs, not every such curve was filed as active; the % refers to the signal ratio; also: series mostly up to about 77 µM)
Procedure, shortened: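 Screening used HEK 293T SBE-bla cells at 4,000/well. Test agents: 5 hr, 37 C. Detection: FRET substrate, 2 hr RT, then excitation 405 nm with emissions at 460 and 530 nm.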

[13] = molecular target: Estrogen receptor beta (Homo sapiens) (UniProt Q92731); experiment: qHTS assay to identify small molecule antagonists of the estrogen receptor beta (ER-beta) signaling pathway (AID 1259378; active = well fitted inhibition curve with a large enough effect in the signal ratio in the repeat runs, not every such curve was filed as active; the % refers to the signal ratio; also: potency is read from the fitted curve at half-maximal effect)
Procedure, shortened: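 ER-beta-UAS-bla HEK293T (GripTite) cells in 2% charcoal-stripped FBS medium were preincubated 6 hr at 37C, dosed with compound, then stimulated with 1 nM E2 (final) for 16 hr; beta-lactamase reporter read by B/G FRET fluorescence after 2 hr substrate loading.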

[14] = molecular target: Estrogen receptor (Homo sapiens) (UniProt P03372); experiment: qHTS assay to identify small molecule agonists of the estrogen receptor alpha (ER-alpha) signaling pathway in the presence of an antagonist (AID 1259383; calls by dose curve; also: nearly all actives have a fitted effect of over 15% in size; also: potency is read from the fitted curve at half-maximal effect; as to activation: top concentration of the series differs between compounds)
Procedure, shortened: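 Quantitative HTS confirmation: compounds titrated at 15 concentrations onto estrogen-deprived VM7Luc4E2 cells carrying a four-ERE luciferase construct, with ICI-182,780 present at 10.0nM final. Signal is luminescence after 22hr exposure.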

[15] = qHTS assay to identify small molecule agonists or antagonists of the thyroid stimulating hormone receptor (TSHR) signaling pathway - wild type cell line counter screen (AID 1259384; calls by dose curve)
Procedure, shortened: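 Wild-type HEK293 cells were plated 18 h at 37 C/5% CO2, pin-dosed with compound plus Ro20-1724 medium, held 30 min at room temperature, then given cAMP-d2 and anti-cAMP-cryptate; fluorescence was read after 1 h. Fifteen concentrations, triplicate.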

[16] = qHTS assay to identify small molecule agonists of the estrogen receptor alpha (ER-alpha) signaling pathway in the presence of an antagonist - cell viability counter screen (AID 1259386);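 also: series mostly up to about 92 µM; cells exposed to compounds for 22 h at 37 °C before the viability read; nearly all actives have a fitted effect of over 30% in size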
Procedure, shortened: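 The test measures whether compounds kill ER-alpha reporter cells (VM7Luc4E2) under antagonist co-treatment (ICI-182,780, 10.0nM). Fluorescence from CellTiter-Fluor is read after a 22hr exposure.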

[17] = molecular target: Thyrotropin-releasing hormone receptor (Homo sapiens) (UniProt P34981); experiment: qHTS assay to identify small molecule antagonists of the thyrotropin-releasing hormone receptor (TRHR) signaling pathway (AID 1346877; active = well fitted inhibition curve with a large enough effect in the repeat runs, not every such curve was filed as active; also: series mostly up to about 51 µM)
Procedure, shortened: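 Overnight-plated (18 h, 37 °C) HEK293 cells expressing TRHR were dye-loaded 2 h, treated with compound, then stimulated with TRH at 1 nM final. Fluorescence intensity was captured every second for 3 min.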

[18] = molecular target: Thyrotropin-releasing hormone receptor (Homo sapiens) (UniProt P34981); experiment: qHTS assay to identify small molecule agonists of the thyrotropin-releasing hormone receptor (TRHR) signaling pathway (AID 1346891; calls by dose curve; also: series mostly up to about 58 µM)
Procedure, shortened: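 Readout was intracellular calcium fluorescence in TRHR-Hek293 cells. Cells were incubated 18 h, dye-loaded 2 h at 37 °C, and treated with compound in agonist mode.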

[19] = molecular target: Androgen receptor (Homo sapiens) (UniProt P10275); experiment: qHTS assay to identify small molecule agonists of the androgen receptor (AR) signaling pathway in the presence of an antagonist (AID 1259381; calls by dose curve; also: nearly all actives have a fitted effect of over 15% in size)
Procedure, shortened: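 Luminescent ONE-Glo read, 30min at room temperature, follows 16hr compound exposure (15 concentrations) of MDA-kb2 cells at 37C, 0% CO2, with nilutamide added at 3.0uM final.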

Measured: Potency

Chain of Thyrotropin-releasing hormone receptor (Homo sapiens) (P34981 whole entry, looked up): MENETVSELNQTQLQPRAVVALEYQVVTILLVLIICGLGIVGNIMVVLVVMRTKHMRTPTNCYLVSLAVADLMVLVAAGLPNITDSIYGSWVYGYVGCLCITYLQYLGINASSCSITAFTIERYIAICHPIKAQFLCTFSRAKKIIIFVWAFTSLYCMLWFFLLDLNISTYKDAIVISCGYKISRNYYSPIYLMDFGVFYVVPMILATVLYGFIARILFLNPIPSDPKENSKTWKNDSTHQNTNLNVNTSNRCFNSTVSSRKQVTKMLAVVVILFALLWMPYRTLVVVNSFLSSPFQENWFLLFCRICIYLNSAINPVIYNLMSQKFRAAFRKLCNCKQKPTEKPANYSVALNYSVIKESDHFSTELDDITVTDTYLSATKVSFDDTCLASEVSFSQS
Chain of Estrogen receptor beta (Homo sapiens) (Q92731 whole entry, looked up): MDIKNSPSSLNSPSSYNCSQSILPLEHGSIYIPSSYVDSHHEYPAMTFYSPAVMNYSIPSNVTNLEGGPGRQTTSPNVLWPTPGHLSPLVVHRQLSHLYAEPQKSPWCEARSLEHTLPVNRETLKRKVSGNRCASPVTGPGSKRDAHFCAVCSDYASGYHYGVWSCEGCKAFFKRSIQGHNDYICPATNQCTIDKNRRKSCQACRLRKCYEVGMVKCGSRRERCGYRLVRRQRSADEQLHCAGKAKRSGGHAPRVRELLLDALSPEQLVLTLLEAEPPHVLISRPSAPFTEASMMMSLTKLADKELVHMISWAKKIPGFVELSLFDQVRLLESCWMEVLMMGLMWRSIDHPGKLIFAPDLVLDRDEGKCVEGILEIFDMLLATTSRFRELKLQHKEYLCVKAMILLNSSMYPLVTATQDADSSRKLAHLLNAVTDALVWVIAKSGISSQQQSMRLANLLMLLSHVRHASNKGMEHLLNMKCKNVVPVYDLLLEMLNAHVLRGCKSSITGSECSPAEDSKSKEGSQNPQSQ
Chain of Estrogen receptor (Homo sapiens) (P03372 whole entry, looked up): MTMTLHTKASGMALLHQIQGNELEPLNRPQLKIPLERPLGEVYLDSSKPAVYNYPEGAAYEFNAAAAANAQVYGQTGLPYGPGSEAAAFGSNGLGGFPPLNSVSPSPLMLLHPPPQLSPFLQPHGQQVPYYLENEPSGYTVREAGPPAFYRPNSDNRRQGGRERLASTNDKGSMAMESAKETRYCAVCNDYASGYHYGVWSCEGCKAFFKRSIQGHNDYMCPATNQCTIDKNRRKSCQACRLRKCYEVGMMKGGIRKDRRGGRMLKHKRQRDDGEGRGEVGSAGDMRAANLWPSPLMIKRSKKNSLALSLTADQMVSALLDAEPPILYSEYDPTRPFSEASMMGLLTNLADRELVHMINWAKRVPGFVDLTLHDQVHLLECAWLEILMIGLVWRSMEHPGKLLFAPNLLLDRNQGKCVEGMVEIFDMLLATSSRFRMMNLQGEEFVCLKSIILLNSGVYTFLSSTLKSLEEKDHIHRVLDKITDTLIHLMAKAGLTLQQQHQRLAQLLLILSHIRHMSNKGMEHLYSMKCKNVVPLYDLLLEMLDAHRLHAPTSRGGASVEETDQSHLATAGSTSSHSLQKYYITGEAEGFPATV
Chain of Thyrotropin receptor (Homo sapiens) (P16473 whole entry, looked up): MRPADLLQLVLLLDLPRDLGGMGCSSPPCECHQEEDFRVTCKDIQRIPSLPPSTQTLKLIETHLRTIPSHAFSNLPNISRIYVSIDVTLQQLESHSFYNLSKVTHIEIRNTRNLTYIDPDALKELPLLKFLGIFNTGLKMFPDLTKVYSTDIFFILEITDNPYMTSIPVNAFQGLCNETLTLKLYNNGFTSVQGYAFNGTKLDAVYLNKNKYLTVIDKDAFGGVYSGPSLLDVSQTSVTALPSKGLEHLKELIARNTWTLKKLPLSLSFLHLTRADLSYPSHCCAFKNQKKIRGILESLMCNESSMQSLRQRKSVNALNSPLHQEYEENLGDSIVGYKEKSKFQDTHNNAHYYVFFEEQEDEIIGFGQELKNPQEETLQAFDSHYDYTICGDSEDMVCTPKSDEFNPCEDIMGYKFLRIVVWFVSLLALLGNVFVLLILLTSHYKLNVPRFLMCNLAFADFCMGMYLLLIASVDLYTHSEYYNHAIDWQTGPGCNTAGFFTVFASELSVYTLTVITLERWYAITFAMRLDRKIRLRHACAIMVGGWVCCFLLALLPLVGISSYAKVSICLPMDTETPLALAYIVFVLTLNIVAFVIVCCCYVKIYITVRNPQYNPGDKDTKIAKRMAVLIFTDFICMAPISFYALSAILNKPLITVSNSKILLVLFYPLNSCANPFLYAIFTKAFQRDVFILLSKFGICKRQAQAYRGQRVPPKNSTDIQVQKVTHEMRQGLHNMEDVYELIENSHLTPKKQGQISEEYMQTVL
Chain of Progesterone receptor (Homo sapiens) (P06401 whole entry, looked up): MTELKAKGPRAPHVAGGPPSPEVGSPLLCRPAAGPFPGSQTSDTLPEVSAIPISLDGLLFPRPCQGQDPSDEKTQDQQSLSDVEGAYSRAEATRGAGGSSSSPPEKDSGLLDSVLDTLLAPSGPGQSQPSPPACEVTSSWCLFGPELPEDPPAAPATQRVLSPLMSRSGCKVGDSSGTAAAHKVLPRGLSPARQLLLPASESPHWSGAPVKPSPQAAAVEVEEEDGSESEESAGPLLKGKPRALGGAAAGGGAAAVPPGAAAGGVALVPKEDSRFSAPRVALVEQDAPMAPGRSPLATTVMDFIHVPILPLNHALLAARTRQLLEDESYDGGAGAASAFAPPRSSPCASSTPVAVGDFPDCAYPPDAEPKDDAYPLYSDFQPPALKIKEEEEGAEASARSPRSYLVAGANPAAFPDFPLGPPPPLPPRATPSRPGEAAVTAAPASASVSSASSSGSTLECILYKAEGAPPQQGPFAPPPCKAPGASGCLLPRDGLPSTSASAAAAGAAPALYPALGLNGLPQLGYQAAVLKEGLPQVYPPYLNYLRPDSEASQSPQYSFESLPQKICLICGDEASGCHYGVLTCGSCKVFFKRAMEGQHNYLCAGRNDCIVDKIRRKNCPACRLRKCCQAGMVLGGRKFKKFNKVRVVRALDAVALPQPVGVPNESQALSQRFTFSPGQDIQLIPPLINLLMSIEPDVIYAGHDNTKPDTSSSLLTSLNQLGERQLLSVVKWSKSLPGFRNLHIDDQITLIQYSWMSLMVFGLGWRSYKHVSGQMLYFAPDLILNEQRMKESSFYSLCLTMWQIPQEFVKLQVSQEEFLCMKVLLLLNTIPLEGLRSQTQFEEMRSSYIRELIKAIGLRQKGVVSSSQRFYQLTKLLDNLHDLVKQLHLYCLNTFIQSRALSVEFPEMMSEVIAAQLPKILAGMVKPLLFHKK
Chain of Androgen receptor (Homo sapiens) (P10275 whole entry, looked up): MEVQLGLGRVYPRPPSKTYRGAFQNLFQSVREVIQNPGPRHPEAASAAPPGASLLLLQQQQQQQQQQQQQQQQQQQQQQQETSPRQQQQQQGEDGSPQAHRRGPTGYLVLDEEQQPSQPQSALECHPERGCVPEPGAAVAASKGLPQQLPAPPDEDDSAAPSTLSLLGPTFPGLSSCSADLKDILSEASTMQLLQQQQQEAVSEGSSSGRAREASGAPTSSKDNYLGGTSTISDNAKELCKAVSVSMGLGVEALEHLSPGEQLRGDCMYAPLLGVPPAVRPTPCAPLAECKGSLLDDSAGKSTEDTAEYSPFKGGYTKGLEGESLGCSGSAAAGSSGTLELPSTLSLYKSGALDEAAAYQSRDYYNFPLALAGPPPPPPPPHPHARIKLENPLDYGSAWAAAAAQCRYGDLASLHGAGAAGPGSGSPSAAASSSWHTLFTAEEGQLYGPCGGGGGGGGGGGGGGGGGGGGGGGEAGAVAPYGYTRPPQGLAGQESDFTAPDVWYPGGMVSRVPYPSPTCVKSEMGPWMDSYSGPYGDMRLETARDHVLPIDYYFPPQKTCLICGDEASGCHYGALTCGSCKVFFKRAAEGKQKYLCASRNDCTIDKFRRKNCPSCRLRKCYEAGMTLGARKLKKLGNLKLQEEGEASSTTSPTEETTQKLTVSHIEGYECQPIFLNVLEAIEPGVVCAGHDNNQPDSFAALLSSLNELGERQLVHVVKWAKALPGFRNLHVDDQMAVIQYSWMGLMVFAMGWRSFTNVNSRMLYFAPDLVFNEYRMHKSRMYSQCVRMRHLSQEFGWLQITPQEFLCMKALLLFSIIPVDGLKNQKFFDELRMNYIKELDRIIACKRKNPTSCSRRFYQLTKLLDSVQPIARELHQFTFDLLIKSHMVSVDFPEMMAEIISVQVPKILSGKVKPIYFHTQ

CCCCCON=O
not listed: [13] | [14] | [15] | [16] | [17] | [18] | [19]
inactive: all other assays above

Cc1cc2c3c(c1)C(c1ccccc1)=N[C@@H](NC(=O)c1ccncc1)C(=O)N3CC2
not listed: [2] | [8] | [19]
inactive: all other assays above

COc1ccc2c3c1O[C@H]1[C@H](O)CC[C@H]4[C@@H](C2)N(C)CC[C@@]341
not listed: [2] | [8] | [9] | [14] | [19]
inactive: all other assays above

c1ccc(Nc2ccc(Nc3ccccc3)cc2)cc1
inactive: [1] | [2] | [4] | [15] | [5] | [6] | [10] | [12] | [18]
active: [13] 0.136 µM | [14] 54.3 µM | [7] 6.09 µM

Oc1ccc([C@H]2CNCc3c2ccc(O)c3O)cc1O
not listed: [2] | [5] | [13] | [15] | [16] | [19]
inactive: all other assays above

O=C1C[C@@H]2OCC=C3CN4CC[C@]56c7ccccc7N1[C@H]5[C@H]2[C@H]3C[C@H]46
not listed: [1] | [8] | [9] | [13] | [14] | [16] | [17] | [19]
inactive: all other assays above

CCOP(=O)(OCC)Oc1nc(Cl)c(Cl)cc1Cl
inactive: [2] | [19] | [14] | [8] | [10] | [11] | [12] | [18]
active: [3] 8.58 µM | [7] 5.42 µM

CC(C)(C)c1ccc(OP(=O)(Oc2ccccc2)Oc2ccccc2)cc1
inactive: [1] | [14] | [6] | [8] | [9] | [10] | [11] | [12] | [17] | [18]
active: [7] 21.8 µM

N#CSCc1ccccc1
not listed: [1] | [9] | [13] | [15] | [17] | [19]
inactive: all other assays above

BrCCCBr
not listed: [1] | [9] | [13] | [14] | [17]
inactive: all other assays above
